{
  "source": "PubChem BioAssay AID687014",
  "about": "(The Scripps Research Institute Molecular Screening Center, 2013)",
  "note": "The campaign covered roughly 370,000 compounds. About 6,800 (1.8%) were called active. The entries come from a sample that favours actives as a whole. Unmarked numbers belong to inactive results.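 How the source made its calls: active means activation above a cutoff set at the mean of all screened compounds plus 3 SD (cut at about 10% in these data); inactive means the rest.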",
  "data": [
    {"test_system": "Nuclear hormone receptor DAF-12 (Heterodera glycines), GAL4 fusion", "assay": "H. glycines DAF-12 receptor agonists, primary screen, cell-based, luminescence, HEK293, GAL4 fusion, UAS-luciferase (AID 687014);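 further: 0% = DMSO wells and 100% = sodium butyrate wells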", "conditions": "HEK293 GAL4-hgDAF12 UAS-luciferase reporter, agonist luminescence; at 6.8 µM; hits give high values; normalized to butyrate control", "values": [
      {"smiles": "COc1ccc(S[C@]2(C(=O)N(C)C)CC(=O)N(c3ccc(OC)cc3)[C@@H]2c2ccc(OC)cc2)cc1", "activation": "-1%"},
      {"smiles": "COc1ccc(C(=O)COC(=O)CN2C(=O)C3CC=CCC3C2=O)c(OC)c1", "note": "(stereo unspecified)", "activation": "-0.12%"},
      {"smiles": "O=C(C=CC(=O)Nc1ccc(F)cc1F)Nc1ccc(F)cc1F", "activation": "-0.27%"},
      {"smiles": "CCOC(=O)[C@]12CCCCC/C=C\\1N(Cc1ccc(OC)cc1)C(=O)[C@H]2CC(=O)NCCCN1CCCC1=O", "activation": "3.26%"},
      {"smiles": "Cc1ccc(-n2c(SCC(=O)Nc3ccc(S(=O)(=O)Nc4nccs4)cc3)nnc2-c2cccnc2)cc1", "activation": "-1%"},
      {"smiles": "Cc1cccc(NC(=O)c2ccc3ccccc3n2)n1", "activation": "14.8% (active)"},
      {"smiles": "Cc1ccccc1NC(=O)COC(=O)c1ccc(Sc2ncn[nH]2)c([N+](=O)[O-])c1", "activation": "1.49%"},
      {"smiles": "O=C(NCCOc1ccccc1)c1ccccc1F", "activation": "15% (active)"},
      {"smiles": "C/C(=N/NC(=O)c1ccn(C)n1)c1ccncc1", "activation": "7.12%"},
      {"smiles": "Cc1ccc(-c2nnc(SC(C)C#N)n2N)cc1", "note": "(stereo unspecified)", "activation": "-2.55%"},
      {"smiles": "Cn1c(-c2ccc(C(=O)c3ccccc3)s2)nc2ccccc21", "activation": "13.5% (active)"},
      {"smiles": "NC(=O)c1nnsc1-c1ccc(-c2snnc2C(N)=O)cc1", "activation": "2.87%"},
      {"smiles": "O=C(N/N=C/c1sc(N2CCCCC2)nc1-c1cccs1)c1cccnc1", "activation": "1.92%"},
      {"smiles": "COc1ccc(-c2cc(C3CCN(c4ncccc4[N+](=O)[O-])CC3)[nH]n2)cc1", "activation": "-1.82%"},
      {"smiles": "O=C(Nc1ccn(Cc2ccccc2F)n1)c1ccc(COc2ccc(Cl)cc2Cl)o1", "activation": "-5.91%"},
      {"smiles": "O=C(c1ccncc1)N1CC[C@H]2[C@H](CCCN2Cc2ccc(F)cc2)C1", "activation": "5.55%"},
      {"smiles": "CCc1ccc(NC2Nc3cc(C)nn3S2)cc1", "note": "(stereo unspecified)", "activation": "19.2% (active)"},
      {"smiles": "CC(=NNC(N)=O)c1ccc(Cl)c(-n2cccc2)c1", "activation": "1.64%"},
      {"smiles": "FC(F)(F)c1cccc(-c2cc3ccccc3nc2N2CCCC2)c1", "activation": "-1.35%"},
      {"smiles": "O=C(Nc1nnc(SCc2c(Cl)cccc2Cl)s1)C1CCCO1", "note": "(stereo unspecified)", "activation": "3.2%"},
      {"smiles": "COc1ccc(/C=C2\\CC3(OC(C)=O)CCCN2C3)cc1", "note": "(stereo unspecified)", "activation": "-5.68%"},
      {"smiles": "CC(C)(C)OC(=O)N(Cc1ccccc1)Cc1ccc(OCc2cccc(NC(=O)c3ccccc3)c2)cc1", "activation": "3.23%"},
      {"smiles": "CC(C)C(=O)Nc1cccc(C(=O)Nc2ccc3c(c2)OCO3)c1", "activation": "14.9% (active)"},
      {"smiles": "c1csc(-c2nnc(SCc3nc4ccccc4[nH]3)o2)c1", "activation": "-0.48%"},
      {"smiles": "Cc1cnc(NC(=O)c2ccccn2)s1", "activation": "16.5% (active)"},
      {"smiles": "Cc1ccc(NC(=O)C2(N3CCC3=O)CCCCC2)cc1", "activation": "-1.36%"},
      {"smiles": "N#Cc1c(NCCO)ccc([N+](=O)[O-])c1NCCO", "activation": "-1.17%"},
      {"smiles": "CC(=O)Nc1ccc(N2C(=O)C3C4CC(=O)C(c5ccccc54)C3C2=O)cc1", "note": "(stereo unspecified)", "activation": "-0.45%"},
      {"smiles": "C=CS(=O)(=O)N(Cc1nnn(Cc2ccccc2)c1Br)[C@H](C(=O)OC)C(C)C", "activation": "-3.42%"},
      {"smiles": "Cc1ccc(Cc2c(-c3ccc(C)cc3)nc3c4ccccc4ccn23)cc1", "activation": "0.89%"},
      {"smiles": "CN(C(N)=NC(=O)/C=C/c1ccccc1)C(C#Cc1ccccc1)Cc1ccccc1", "note": "(stereo unspecified)", "activation": "2.81%"},
      {"smiles": "COC(=O)[C@]12C[C@H](CC(=O)NCc3cccc4ccccc34)C(=O)N(CCc3ccc(OC)c(OC)c3)C1=C[C@H](C1CCCC1)O[C@@H]2C", "activation": "-1.01%"},
      {"smiles": "c1csc(-c2nc(-c3ccncc3)no2)c1", "activation": "10.9% (active)"},
      {"smiles": "CN[C@H]1C[C@H]2c3[nH]c4c(-c5ccccc5)cccc4c3CCN2C(=O)[C@H]1[C@H](C)O", "activation": "-0.57%"},
      {"smiles": "Cc1ccc(S(=O)(=O)NCCC(=O)NCc2ccc(Cl)cc2)cc1C", "activation": "1.13%"},
      {"smiles": "COc1cccc(CNC(=O)CNS(=O)(=O)c2ccc3nc(C)sc3c2)c1OC", "activation": "-1.09%"},
      {"smiles": "CC(=NCC1CCCO1)c1c(O)[nH]c(=O)[nH]c1=O", "note": "(stereo unspecified)", "activation": "-2.34%"},
      {"smiles": "CCCCOCC1CN(CCCC)S(=O)(=O)c2c(Oc3ccc(F)cc3)cccc2O1", "note": "(stereo unspecified)", "activation": "3.59%"},
      {"smiles": "C=CCn1c(SCC(N)=O)nnc1-c1ccccc1OC", "activation": "-1.84%"},
      {"smiles": "C/C(=N/NC(=O)c1ccc(Br)o1)c1ccc(C)o1", "activation": "11.9% (active)"},
      {"smiles": "O=C(CSc1nnc(-c2ccccc2)n1Cc1ccco1)Nc1ccccc1-c1ccccc1", "activation": "0.11%"},
      {"smiles": "Cc1cc(Cl)ccc1OCc1nc(-c2ccncc2)no1", "activation": "14% (active)"},
      {"smiles": "COc1cc(SC)ccc1C(=O)Nc1cc(C)ccn1", "activation": "15.5% (active)"},
      {"smiles": "Cc1cc(NC(=O)c2ccco2)c(=O)n(Cc2c(F)cccc2Cl)c1", "activation": "-0.15%"},
      {"smiles": "O=[N+]([O-])c1ccc2c(c1)C(N1CCOCC1)/C(=C/C1(O)CCCCC1)O2", "note": "(stereo unspecified)", "activation": "-1.36%"},
      {"smiles": "O=C(COC(=O)CNC(=O)c1ccccc1F)NCC(F)(F)F", "activation": "-2.85%"},
      {"smiles": "Clc1ccc2nc(CSc3ccccc3)cn2c1", "activation": "15.8% (active)"},
      {"smiles": "O=C(c1ccco1)N1CCN(C(=O)c2cc(-c3ccccc3F)no2)CC1", "activation": "0.91%"},
      {"smiles": "CCc1c(-c2ccccc2OC)ncn1CCc1ccccc1OC", "activation": "-2.96%"},
      {"smiles": "COC(=O)[C@]12C[C@H](CC(=O)N3CCN(C(=O)C4CC4)CC3)C(=O)N(Cc3ccc4c(c3)OCO4)C1=C[C@H](C(C)(C)C)O[C@@H]2C", "activation": "0.51%"},
      {"smiles": "CC(C)n1c(=O)[nH]c2cc(C(=O)Nc3ccccc3)ccc21", "activation": "13.3% (active)"},
      {"smiles": "O=c1oc2ccccc2cc1-c1cn(-c2ccccc2)c(=S)[nH]1", "activation": "-16.8%"},
      {"smiles": "COc1cccc(-c2cc3nc(NCCOc4ccccc4Cl)n(C)c(=O)c3s2)c1", "activation": "0.22%"},
      {"smiles": "COC(=O)c1ccc(/C=C/c2c(-c3ccc(OC)cc3)sc3ccccc23)cc1", "activation": "0.64%"},
      {"smiles": "CS(=O)(=O)N(CC(=O)NC1CCCC1)Cc1ccc(F)cc1", "activation": "-0.56%"},
      {"smiles": "CCn1c2ccccc2c2cc(NC(=O)CSc3nnc(-c4ccccc4)n3-c3ccc(C)cc3)ccc21", "activation": "1.54%"},
      {"smiles": "O=C(Nc1ccc(Br)cn1)c1ccc([N+](=O)[O-])cc1Cl", "activation": "11.7% (active)"},
      {"smiles": "COc1ccc(OC)c(CNC(=O)Cn2nc(C)c3c(C)n(-c4ccc(C)cc4)nc3c2=O)c1", "activation": "-2.32%"},
      {"smiles": "Cc1ccc(O)c(CCc2ccccc2)n1", "activation": "1.33%"},
      {"smiles": "Cc1csc(NC(=O)CSc2nnc(-c3cccnc3)o2)n1", "activation": "4.01%"},
      {"smiles": "CN(C)c1ccc(C=C2C(=O)OC3(CCCC3)OC2=O)cc1", "activation": "11.1% (active)"},
      {"smiles": "COCC(=O)N[C@@H]1C[C@@H]2O[C@@H](CO)CC[C@@H]2O[C@@H]1CCc1ccc(-c2ccccc2)cc1", "activation": "2.02%"},
      {"smiles": "Cc1ccc(OCc2nc3ccccc3n2C)cc1", "activation": "13.2% (active)"},
      {"smiles": "CNC(=O)C1CCN(S(=O)(=O)c2c(C)noc2/C=C/c2cccc(C)c2)CC1", "activation": "1.09%"},
      {"smiles": "COc1cccc(-c2nnc(SCCOc3ccc4c(C)cc(=O)oc4c3)o2)c1", "activation": "-0.66%"},
      {"smiles": "Cc1cc(C)n2ncc(C(=O)Nc3ccc4c(c3)OCCO4)c2n1", "activation": "4.4%"},
      {"smiles": "O=C(CCc1ccccc1)Nc1nn[nH]n1", "activation": "0.42%"},
      {"smiles": "O=C(Cn1c(-c2cncs2)nc2ccccc21)NC1CCCC1", "activation": "0.16%"},
      {"smiles": "O=C(N[C@H](Cc1ccccc1)C(=O)N1CCCN(Cc2cccs2)CC1)[C@H]1O[C@@H](n2ccc(=O)[nH]c2=O)[C@H](O)[C@@H]1O", "activation": "-0.37%"},
      {"smiles": "COc1ccccc1CCNS(=O)(=O)c1cc2c3c(c1)C(C)C(=O)N3CCC2", "note": "(stereo unspecified)", "activation": "-1.65%"},
      {"smiles": "CCc1nonc1NC(=O)c1oc2ccc(Cl)cc2c1C", "activation": "3.2%"},
      {"smiles": "C/C(=N\\Nc1ccc(Cl)nn1)c1ccccc1O", "activation": "1.05%"},
      {"smiles": "CC(=O)c1ccccc1NC(=O)COC(=O)C1COc2ccccc2O1", "note": "(stereo unspecified)", "activation": "24.1% (active)"},
      {"smiles": "CCCCNC(=O)C[C@H]1C(=O)N(Cc2ccc(OC)cc2)C2=CCCC[C@@]21C(=O)OCC", "activation": "-2.38%"},
      {"smiles": "O=C1CC(c2ccc3c(c2)OCO3)N=C2N(CC3CC3)C/C(=C/c3ccccc3)N12", "note": "(stereo unspecified)", "activation": "-2.7%"},
      {"smiles": "O=[N+]([O-])c1ccc2c(c1)C(O)n1nc(-c3ccccc3)nc1S2", "note": "(stereo unspecified)", "activation": "-1.58%"},
      {"smiles": "CC(=O)Nc1nc2ncccn2c1-c1ccc(C(F)(F)F)cc1", "activation": "0.34%"},
      {"smiles": "Cc1ccc2nc(-c3ccc(CN4CCC(n5cc(-c6ccccc6)[nH]c5=O)CC4)cc3)c(-c3ccccc3)nc2c1", "activation": "0.94%"},
      {"smiles": "COc1ccc2cc(CCl)c(Cl)nc2c1", "activation": "5.31%"},
      {"smiles": "CNC(=S)N1N=C(c2ccccc2)CC1c1ccc(Br)cc1", "note": "(stereo unspecified)", "activation": "-1.01%"},
      {"smiles": "N=c1c2c3c(sc2nc2n1CCCCC2)CCCC3", "activation": "2.26%"},
      {"smiles": "O=C(Nc1ccc2oc(-c3ccccc3F)nc2c1)c1ccco1", "activation": "14.8% (active)"},
      {"smiles": "Cc1ccc(S(=O)(=O)NCC(=O)Nc2ccc3c(c2)OCCO3)cc1", "activation": "-3.96%"},
      {"smiles": "CSCCC(NC(=O)c1ccco1)C(=O)OCC(=O)Nc1ncc(Cl)c(C)c1Cl", "note": "(stereo unspecified)", "activation": "-1.62%"},
      {"smiles": "O=C(CSc1nnc2ccccn12)c1ccccc1", "activation": "8.56%"},
      {"smiles": "COc1ccc(CC(=O)Nc2cc(S(=O)(=O)N3CCCCC3)ccc2N2CCN(C)CC2)cc1", "activation": "-1.77%"},
      {"smiles": "COc1ccc(CNS(=O)(=O)c2cc(Br)ccc2Br)cc1", "activation": "1.03%"},
      {"smiles": "CN(C)S(=O)(=O)c1ccc2oc(SCC(=O)Nc3ccccc3F)nc2c1", "activation": "15.5% (active)"},
      {"smiles": "O=S1(=O)c2c(cccc2N2CCSCC2)Oc2ccccc2CN1Cc1cn(Cc2ccc(F)cc2)nn1", "activation": "-4.41%"},
      {"smiles": "O=C1CC[C@@H]2CC3(C[C@@H]4CCN1[C@H]24)Nc1cc([N+](=O)[O-])ccc1NC3=NC1CCCCC1", "note": "(stereo partly specified)", "activation": "0.54%"},
      {"smiles": "COC(=O)[C@]12C[C@H](CC(=O)N3CCN(C(=O)C4CC4)CC3)C(=O)N(CCC3=CCCCC3)C1=C[C@H](C(C)C)O[C@@H]2C1CC1", "activation": "1.54%"}
    ]}
  ]
}
